# Data from PubChem BioAssay (EPA / NIEHS).
# Results filed as inconclusive are left out. Calls of active or inactive are those of the source. How the source made its calls, unless noted: active means hit-call score of the fitted dose curve at least 0.9, where 1 is the maximum; inactive means score below 0.9.
# Assays:
# [1] = read-out: Interleukin 6 (IL6), IL6 (gene 3569); experiment: BSK_BT_xIL6: BioMAP Diversity Plus: BT Assay for Interleukin 6 (IL6) Biomarker Activity (AID 2284228); conditions: primary human B cells with PBMC
# Procedure, shortened: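 IL-6 secretion measured (Luminex xMAP) in human primary B cell + PBMC co-culture at 24 h of chemical exposure; DMSO served as negative control and activity baseline, with curves fitted for increase.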
# [2] = read-out: Tumor necrosis factor (Homo sapiens) (UniProt P01375); experiment: BSK_BT_xTNFa: BioMAP Diversity Plus: BT Assay for Tumor necrosis factor alpha (TNF-alpha) Biomarker Activity (AID 2284230); conditions: primary human B cells with PBMC
# Procedure, shortened: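 Endpoint derived in the positive direction versus DMSO vehicle. Cells: B cells together with PBMC, exposed 24 h before TNF-alpha in the medium was read on the Luminex xMAP platform.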
# [3] = read-out: Vascular cell adhesion molecule 1 (VCAM1), VCAM1 (gene 7412); experiment: BSK_MyoF_VCAM1: BioMAP Diversity Plus: MyoF Assay for Vascular cell adhesion molecule 1 (VCAM1) Biomarker Activity (AID 2284231); conditions: primary human lung fibroblasts
# Procedure, shortened: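 VCAM-1 levels, lung fibroblasts, ELISA, 24 h exposure, increase scored relative to DMSO.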
# [4] = read-out: Collagen I, COL1A1 (gene 1277); experiment: BSK_MyoF_CollagenI: BioMAP Diversity Plus: MyoF Assay for Collagen I Biomarker Activity (AID 2284238); conditions: primary human lung fibroblasts
# Procedure, shortened: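 Measured by ELISA: Collagen I from human lung fibroblasts 24 h after compound addition, analysed for signal gain with DMSO as baseline; overt toxicity read from SRB staining of parallel cultures at the same time.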
# [5] = read-out: Collagen III, COL3A1 (gene 1281); experiment: BSK_MyoF_CollagenIII: BioMAP Diversity Plus: MyoF Assay for Collagen III Biomarker Activity (AID 2284239); conditions: primary human lung fibroblasts
# Procedure, shortened: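 Multiplexed cell assay in lung fibroblasts, harvested at 24 h post-dose. Collagen III detected by ELISA, with positive-direction fitting relative to DMSO vehicle.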
# [6] = read-out: Interleukin 17F (IL17F), IL17F (gene 112744); experiment: BSK_BT_xIL17F: BioMAP Diversity Plus: BT Assay for Interleukin 17F (IL17F) Biomarker Activity (AID 2284243); conditions: primary human B cells with PBMC
# Procedure, shortened: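 Luminex readout of IL-17F secretion, 24 h; cells: human B cells with PBMC; positive-direction analysis, DMSO control.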
# [7] = read-out: Actin alpha 1 (ACTA1), ACTA1 (gene 58); experiment: BSK_MyoF_ACTA1: BioMAP Diversity Plus: MyoF Assay for Actin alpha 1 (ACTA1) Biomarker Activity (AID 2284244); conditions: primary human lung fibroblasts
# Procedure, shortened: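 Cells were exposed to chemical for 24 h before a-SMA levels were quantified by ELISA in human lung fibroblasts. Increases were fitted against DMSO as negative control; parallel SRB staining (0.1% after 10% TCA fixation, 560 nm) assessed cytotoxicity.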
# [8] = read-out: Interleukin 2 (IL2), IL2 (gene 3558); experiment: BSK_BT_xIL2: BioMAP Diversity Plus: BT Assay for Interleukin 2 (IL2) Biomarker Activity (AID 2284245); conditions: primary human B cells with PBMC
# Procedure, shortened: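 The BT system combines human B cells with peripheral blood mononuclear cells. Twenty-four hours after chemical dosing, secreted IL-2 was measured with xMAP bead technology, and responses were analyzed as increases over DMSO controls.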
# [9] = read-out: Basic fibroblast growth factor (bFGF), FGF2 (gene 2247); experiment: BSK_MyoF_bFGF: BioMAP Diversity Plus: MyoF Assay for Basic fibroblast growth factor (bFGF) Biomarker Activity (AID 2284246); conditions: primary human lung fibroblasts
# Procedure, shortened: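 Chemicals are added to human lung fibroblast cultures and incubated 24 h. bFGF is then measured by ELISA, while parallel cultures receive SRB staining for total protein as a cytotoxicity check. Data are fitted upward against DMSO.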
# [10] = read-out: Collagen IV, COL4A1 (gene 1282); experiment: BSK_MyoF_CollagenIV: BioMAP Diversity Plus: MyoF Assay for Collagen IV Biomarker Activity (AID 2284247); conditions: primary human lung fibroblasts
# Procedure, shortened: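 Human lung fibroblast system, 24 h chemical exposure. Endpoint: Collagen IV by ELISA, upward fit vs DMSO.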
# [11] = read-out: Monokine induced gamma interferon (MIG), CXCL9 (gene 4283); experiment: BSK_KF3CT_MIG: BioMAP Diversity Plus: KF3CT Assay for Monokine induced gamma interferon (MIG) Biomarker Activity (AID 2284248); conditions: primary human keratinocytes with fibroblasts
# Procedure, shortened: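 MIG in dosed human skin co-cultures was measured by ELISA at 24 h, relative to DMSO.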
# [12] = read-out: Collagen I, COL1A1 (gene 1277); experiment: BSK_hDFCGF_CollagenI: BioMAP Diversity Plus: hDFCGF Assay for Collagen I Biomarker Activity (AID 2284250); conditions: primary human foreskin fibroblasts
# Procedure, shortened: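 Collagen I ELISA, primary human foreskin fibroblasts, 24 h chemical exposure, DMSO = negative control/baseline, positive fitting direction.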
# [13] = UKN2_HCS_IMR90_cell_viability: Viability Assessment in the University of Konstanz (UKN) Leist Lab Neural Crest Cell Migration Assay in human induced IMR90 Pluripotent Stem Cells (UKN2) (AID 2284233);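 further: cells exposed to compound for 24 h after a 24 h migration phase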
# Procedure, shortened: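 Viability read as calcein-AM fluorescence by high-content imaging, Hoechst co-stain, 30 min. Human iPSC (IMR90) neural crest cells had migrated 24 h into stopper-defined gaps before 24 h chemical exposure. Fitted bidirectionally relative to DMSO.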
# [14] = CCTE_Mundy_HCI_Cortical_NOG_NeuronCount: CCTE's Neurite Outgrowth Assay in rat cortical cells for Neuron Count, Mundy Lab (AID 2284236; active means hit-call score of the fitted dose curve at least 0.9, where 1 is the maximum;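 further: neurons counted by imaging betaIII-tubulin and Hoechst stained cortical cells; cells exposed to compound for about 48 hours before fixation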)
# Procedure, shortened: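 Read-out: neuron number by high-content imaging of betaIII-tubulin (Alexa Fluor-488) and Hoechst-labelled rat primary cortical cells.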
# [15] = CCTE_Mundy_HCI_Cortical_NOG_BPCount: CCTE's Neurite Outgrowth Assay in rat cortical cells for Branch Point Count, Mundy Lab (AID 2284237);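 on AC50: branch points counted about two days after chemical exposure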
# Procedure, shortened: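 Measured 50.33 h after dosing, this morphology endpoint uses rat primary cortical cultures labelled for betaIII-tubulin. Branch points are quantified by high-content imaging, with DMSO as negative control and baseline.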
# [16] = CCTE_Mundy_HCI_hNP1_Casp3_7: CCTE's Caspase-Glo 3/7 Assay in human neuroprogenitor cells for Apoptosis, Mundy Lab (AID 2284240)
# Procedure, shortened: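 Luminescent caspase-3/7 readout, 26.5 h post-dose, in human neural progenitor cells from WA09 embryonic stem cells. Cells grew 40–44 h at 37 °C, 5% CO2 before chemical addition. Activity analysed as signal increase over DMSO baseline.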
# [17] = CCTE_Mundy_HCI_hNP1_CellTiter: CCTE's Cell Titer-Glo 2 Assay in human neuroprogenitor cells for Viability, Mundy Lab (AID 2284241; active means hit-call score of the fitted dose curve at least 0.9, where 1 is the maximum;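 on AC50: a hit is a drop in ATP luminescence versus DMSO meaning reduced viability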)
# Procedure, shortened: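 Viability read as luminescent ATP content (CellTiter-Glo, 30 min room temperature) twenty-four hours after dosing, relative to DMSO. Cells: WA09-derived hNP1 neuroprogenitors on poly-L-ornithine/laminin, plated 40 to 44 hours before chemical.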
# [18] = CCTE_Mundy_HCI_Cortical_Synap_Neur_Matur_NeuronCount: CCTE's Synaptogenesis and Neurite Maturation Assay in rat cortical cells for Neuron Count, Mundy Lab (AID 2284242; active means hit-call score of the fitted dose curve at least 0.9, where 1 is the maximum;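 further: neuron number from Hoechst nuclei and MAP2 staining by high-content imaging; hits reduce neuron count versus DMSO baseline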)
# Procedure, shortened: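 Cortical cells from rat are plated, treated with AraC at DIV 5, and exposed to test chemicals with a media change at DIV 7. At DIV 12 they are fixed and immunostained (MAP2, synaptophysin), and imaged neuron counts are compared against DMSO controls.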
# Chain of Tumor necrosis factor (Homo sapiens) (P01375 whole entry, looked up): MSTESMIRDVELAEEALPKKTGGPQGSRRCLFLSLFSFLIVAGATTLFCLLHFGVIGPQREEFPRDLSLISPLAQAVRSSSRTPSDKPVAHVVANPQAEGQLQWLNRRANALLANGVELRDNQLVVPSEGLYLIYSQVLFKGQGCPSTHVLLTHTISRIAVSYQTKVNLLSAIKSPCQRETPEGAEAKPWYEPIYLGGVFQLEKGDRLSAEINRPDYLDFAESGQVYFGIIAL
smiles,measurement,setting,value
CC(C)N(C(=O)CCl)c1ccccc1,AC50,[1],12.3 µM (active)
same,AC50,[2],12 µM (active)
same,AC50,[3],2.36 µM (active)
same,AC50,[4],3.62 µM (active)
same,AC50,[5],1.12 µM (active)
same,AC50,[6],8.76 µM (active)
same,AC50,[7],2.84 µM (active)
same,AC50,[8],11.8 µM (active)
same,AC50,[9],4 µM (active)
same,AC50,[10],4.16 µM (active)
O=C1C=CC(=O)c2ccccc21,AC50,[1],0.499 µM (active)
same,AC50,[2],0.812 µM (active)
same,AC50,[3],3.72 µM (active)
same,AC50,[4],4.3 µM (active)
same,AC50,[5],4.13 µM (active)
same,AC50,[6],0.61 µM (active)
same,AC50,[7],4.42 µM (active)
same,AC50,[8],0.714 µM (active)
same,AC50,[9],4.17 µM (active)
same,AC50,[10],2.56 µM (active)
CC(C)(C)c1cc([N+](=O)[O-])cc(C(C)(C)C)c1O,outcome,[1],inactive
same,AC50,[2],14.8 µM (active)
same,outcome,[3],inactive
same,outcome,[4],inactive
same,AC50,[5],0.0556 µM (active)
same,AC50,[6],13 µM (active)
same,outcome,[7],inactive
same,AC50,[8],20 µM (active)
same,outcome,[9],inactive
same,AC50,[10],0.396 µM (active)
Oc1c(Br)cc(Br)cc1Br,outcome,[1],inactive
same,outcome,[2],inactive
same,AC50,[3],15.4 µM (active)
same,AC50,[4],29.9 µM (active)
same,outcome,[5],inactive
same,outcome,[6],inactive
same,outcome,[7],inactive
same,outcome,[8],inactive
same,outcome,[9],inactive
same,AC50,[10],20 µM (active)
O=[N+]([O-])c1ccc(Nc2ccccc2)cc1,outcome,[1],inactive
same,outcome,[2],inactive
same,outcome,[3],inactive
same,outcome,[4],inactive
same,outcome,[5],inactive
same,outcome,[6],inactive
same,outcome,[7],inactive
same,outcome,[8],inactive
same,outcome,[9],inactive
same,outcome,[10],inactive
CCOP(=O)(OCC)SCCSCC,outcome,[1],inactive
same,outcome,[2],inactive
same,outcome,[3],inactive
same,outcome,[4],inactive
same,outcome,[5],inactive
same,outcome,[6],inactive
same,outcome,[7],inactive
same,outcome,[8],inactive
same,outcome,[9],inactive
same,outcome,[10],inactive
O=S(=O)(C(Cl)(Cl)Cl)C(Cl)(Cl)Cl,AC50,[1],3.85 µM (active)
same,AC50,[2],4.36 µM (active)
same,AC50,[3],3.12 µM (active)
same,AC50,[4],3.07 µM (active)
same,AC50,[5],4.1 µM (active)
same,AC50,[6],3.03 µM (active)
same,AC50,[7],2.64 µM (active)
same,AC50,[8],4.48 µM (active)
same,AC50,[9],3.71 µM (active)
same,AC50,[10],2.53 µM (active)
Cc1ccc2nc3sc(=O)sc3nc2c1,outcome,[1],inactive
same,outcome,[2],inactive
same,AC50,[3],7.88 µM (active)
same,outcome,[4],inactive
same,outcome,[5],inactive
same,outcome,[6],inactive
same,outcome,[7],inactive
same,outcome,[8],inactive
same,outcome,[9],inactive
same,outcome,[10],inactive
CCCCOC(=O)COC(=O)c1ccccc1C(=O)OCCCC,outcome,[11],inactive
same,outcome,[12],inactive
CCOCn1c(-c2ccc(Cl)cc2)c(C#N)c(Br)c1C(F)(F)F,AC50,[13],15.1 µM (active)
same,AC50,[14],58 µM (active)
same,AC50,[15],18.6 µM (active)
same,AC50,[16],10.5 µM (active)
same,AC50,[17],13.5 µM (active)
same,AC50,[18],12.1 µM (active)
CS(=O)(=O)c1ccc(C(=O)C2C(=O)CCCC2=O)c(Cl)c1COCC(F)(F)F,outcome,[14],inactive
same,outcome,[15],inactive
same,outcome,[16],inactive
same,outcome,[17],inactive
